Results: the supplement of paper PMC13380429

System: Vero E6 infected with SARS-CoV-2
Experiment: inhibition of SARS-CoV-2 cytopathic effect; higher = more antiviral protection, active = above 15
Conditions: 48 h

Measured: inhibition of SARS-CoV-2 cytopathic effect

Clc1ccc(-c2nc3sccn3c2/C=N/OCc2ccc(Cl)c(Cl)c2)cc1
inactive: 1 nM -0.5% | 8.33 nM -0.99% | 100 nM -1.16% | 833.33 nM -0.11% | 10000 nM 0.21%

COC(=O)C1=C(C)NC(C)=C(C(=O)OCCN(C)Cc2ccccc2)C1c1cccc([N+](=O)[O-])c1 (stereo not given) [nicardipine]
inactive: 1 nM 0.9% | 8.33 nM 0.28% | 100 nM 0.23% | 833.33 nM -0.11% | 10000 nM -1.36%

Cc1cc(OCc2nc(-c3ccccc3Cl)cs2)ccc1OCC(=O)O [GPR120-modulator-1]
inactive: 1 nM -0.13% | 8.33 nM 2.43% | 100 nM -1.19% | 833.33 nM -1.62% | 10000 nM -2.32%

CCCCCCN(CCCCCC)C(=O)Cc1c(-c2ccc(F)cc2)[nH]c2ccccc12
inactive: 1 nM 5.1% | 8.33 nM 3.61% | 100 nM 3.88% | 833.33 nM 0.72% | 10000 nM -4.49%

Cn1ncc(Cl)c1-c1cc(C(=O)N[C@H](CN)Cc2ccc(F)c(F)c2)oc1Cl [uprosertib]
inactive: 1 nM -2.98% | 8.33 nM -0.16% | 100 nM -1.46% | 833.33 nM 0.21% | 10000 nM -3.53%

Cc1c[nH]c(=O)n(CCCN2CCN(c3ccccc3OCC(F)(F)F)CC2)c1=O
inactive: 1 nM -2.56% | 8.33 nM 0.88% | 100 nM -3.18% | 833.33 nM -1.23% | 10000 nM -1.99%

O=C(O)c1cc(/N=N/c2ccc(S(=O)(=O)Nc3ccccn3)cc2)ccc1O [sulfasalazine]
inactive: 1 nM -0.13% | 8.33 nM -2.23% | 100 nM -0.23% | 833.33 nM -1.38% | 10000 nM 0.47%

CNCCC(Oc1ccccc1OC)c1ccccc1 (stereo not given) [nisoxetine]
inactive: 1 nM -1.97% | 8.33 nM 0.21% | 100 nM 4.4% | 833.33 nM 7.73% | 10000 nM -0.07%

COC(=O)[C@@H](N)CCCNC(=N)N[N+](=O)[O-]
inactive: 1 nM 0.94% | 8.33 nM -2.09% | 100 nM -1.83% | 833.33 nM -3.06% | 10000 nM -0.4%

COc1cc(C(=O)NC2CCCNC2)cc(OC)c1OC (stereo not given) [troxipide]
inactive: 1 nM 0.11% | 8.33 nM -0.47% | 100 nM 1.46% | 833.33 nM -0.19% | 10000 nM 2.03%
